Drawing on PubChem BioAssay (NCI), this text covers growth for 13 molecules.

Test systems include NCI-H23 lung; NCI-H226 lung; NCI-H322M lung; HOP-62 NSCLC; NCI-H460 lung; HOP-92 NSCLC; NCI-H522 lung; A549/ATCC NSCLC; 786-0 renal; COLO 205 colon.
What all share (assay): NCI-60 one-dose screen, 48 h (100 = growth as untreated, 0 = no growth, -100 = all killed)
What all share (conditions): 10 µM unless noted

SMILES strings stand for the structures. Compounds without any hit were thinned out: in the full panel of roughly 83,000, 20% have a hit.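 The endpoint reported here, percent growth, reads 100 for growth as untreated, 0 for no net growth and -100 for all cells dead.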 A number with no mark means an inactive call. Activity calls are given as the source filed them. How the source made its calls: active means growth percent below 10; inactive means the rest.

For `O=C(COc1ccc(/C=C2\Oc3ccccc3C2=O)cc1)Nc1nc2c(s1)CCCC2`, the growth is 45.1% in the experiment with NCI-H23 lung; 84.3% with NCI-H226 lung; 115% in the experiment with NCI-H322M lung; 44.2% in the experiment with HOP-62 NSCLC; 99.5% with NCI-H460 lung; -90.1% (active) in the experiment on HOP-92 NSCLC. In addition, the growth in the experiment on NCI-H522 lung is -74.9% (active); with A549/ATCC NSCLC, 73.2%; in the experiment with 786-0 renal, 20%; in the experiment with COLO 205 colon, 102%.

On to `CNC(=O)c1cc(Oc2ccc3nc(Nc4ccc(Cl)c(C(F)(F)F)c4)ccc3c2)ccn1`, for which the growth in the experiment on NCI-H23 lung was 72.5%; with NCI-H226 lung it was 56.9%; in the experiment with NCI-H322M lung, 89.2%; in the experiment with HOP-62 NSCLC, 85.1%; with NCI-H460 lung it was 55.8%; in the experiment with HOP-92 NSCLC, 59.2%. The growth in the experiment with NCI-H522 lung is 22.7%; with A549/ATCC NSCLC, 48.2%; with 786-0 renal, 85%; in the experiment on COLO 205 colon, 52.6%.

`Cc1ccc(C(=NN=C(N)N)c2ccc(C)cc2)cc1`: the growth with NCI-H23 lung was -14.5% (active); with NCI-H226 lung it was 12.3%; with NCI-H322M lung, 30.5%; in the experiment on HOP-62 NSCLC, 13.1%; in the experiment with NCI-H460 lung, 2.86% (active); in the experiment on HOP-92 NSCLC it was -0.938% (active). Also, the growth in the experiment on NCI-H522 lung was -13.8% (active); with A549/ATCC NSCLC, 11.1%; in the experiment on 786-0 renal it was -25% (active); with COLO 205 colon, -83.2% (active).

Take `O=C1/C(=C2/C=Nc3ccccc32)N(O)c2ccccc21`: the growth in the experiment on NCI-H23 lung was 56.8%; with NCI-H226 lung, 77%; in the experiment with NCI-H322M lung, 108%; in the experiment on HOP-62 NSCLC, 95.6%; in the experiment on NCI-H460 lung, 91.4%; in the experiment on HOP-92 NSCLC, 124%. For the same molecule, the growth in the experiment with NCI-H522 lung is 57.1%; with A549/ATCC NSCLC it was 94.2%; in the experiment with 786-0 renal, 104%; in the experiment with COLO 205 colon, 104%.

For `c1csc(-c2c3ccc(=[N+]4CCCCC4)cc-3oc3cc(N4CCCCC4)ccc23)c1`, the growth with NCI-H23 lung was -71.3% (active); in the experiment with NCI-H226 lung it was -81.7% (active); in the experiment with NCI-H322M lung, -78.5% (active); in the experiment on HOP-62 NSCLC, -60.6% (active); in the experiment with NCI-H460 lung, -57.3% (active); in the experiment on HOP-92 NSCLC it was -64.7% (active). Also, the growth in the experiment with NCI-H522 lung was -70% (active); in the experiment with A549/ATCC NSCLC, -56.2% (active); in the experiment with 786-0 renal, -92.5% (active); in the experiment on COLO 205 colon, -61.5% (active).

In the case of `COc1cc(C2NC(=O)c3ccccc3N2)ccc1OCCCCCOc1c(OC)cc(C2=NOC(c3cc(OC)c(OC)c(OC)c3)C2)cc1OC` (stereo not given), the growth with NCI-H23 lung was 59.5%; with NCI-H226 lung, 71.5%; with NCI-H322M lung, 103%; in the experiment with HOP-62 NSCLC, 95.1%; in the experiment with NCI-H460 lung, 63.4%; with HOP-92 NSCLC, 38.3%. Also, the growth is 56.3% in the experiment on NCI-H522 lung, 67.5% with A549/ATCC NSCLC, 95% in the experiment on 786-0 renal and 108% in the experiment with COLO 205 colon.

In the case of `Cc1nn(-c2ccccc2)c2nc3c(c(-c4ccc(Cl)cc4)c12)CNC1(CCSCC1)N3`, the growth is 97.4% in the experiment with NCI-H23 lung; 81.2% in the experiment with NCI-H226 lung; 100% in the experiment with NCI-H322M lung; 93.6% in the experiment on HOP-62 NSCLC; 99.6% with NCI-H460 lung; 74.1% in the experiment with HOP-92 NSCLC. The growth in the experiment with NCI-H522 lung is 110%; with A549/ATCC NSCLC, 87%; with 786-0 renal it was 105%; with COLO 205 colon it was 94.5%.

With `O=[N+]([O-])c1ccc(OCCO)cc1`, the growth in the experiment with NCI-H23 lung was 99.6%; with NCI-H226 lung, 99.7%; with NCI-H322M lung, 104%; in the experiment on HOP-62 NSCLC it was 101%; with NCI-H460 lung, 108%; with HOP-92 NSCLC it was 81.2%. In addition, the growth is 102% in the experiment with NCI-H522 lung, 105% with A549/ATCC NSCLC, 109% with 786-0 renal and 107% in the experiment with COLO 205 colon.

Turning to `Cc1ccc2nc(NC(=O)CSc3nc(Nc4ccc([N+](=O)[O-])cc4)c(C#N)c(-c4ccccc4)n3)sc2c1`, the growth in the experiment with NCI-H23 lung was 99.6%; with NCI-H226 lung, 98.7%; with NCI-H322M lung, 92.6%; in the experiment on HOP-62 NSCLC, 95.6%; with NCI-H460 lung, 98.7%; with HOP-92 NSCLC, 90.9%. Moreover, the growth is 87.3% with NCI-H522 lung, 93.8% in the experiment with A549/ATCC NSCLC, 101% in the experiment on 786-0 renal and 108% in the experiment with COLO 205 colon.

On to `COc1cc(OC)cc(C2CC(=O)Nc3c2c(C)nn3-c2nc3ccccc3[nH]2)c1` (stereo not given), for which the growth in the experiment with NCI-H23 lung is 5.52% (active); in the experiment with NCI-H226 lung, 36.5%; in the experiment with NCI-H322M lung it was 59.9%; in the experiment with HOP-62 NSCLC it was -44.2% (active); in the experiment on NCI-H460 lung, 5.89% (active); in the experiment with HOP-92 NSCLC, 0.274% (active). In addition, the growth was 3.99% (active) with NCI-H522 lung, 15.2% with A549/ATCC NSCLC, 25.4% in the experiment with 786-0 renal and 51.4% in the experiment on COLO 205 colon.

As to `N=C1CCC(=N)c2c1c(O)c1ccccc1c2O`, the growth in the experiment on NCI-H23 lung was 82.3%; with NCI-H226 lung, 87.3%; in the experiment with NCI-H322M lung, 93.1%; in the experiment on HOP-62 NSCLC, 103%; in the experiment on NCI-H460 lung it was 173%; with HOP-92 NSCLC, 88.7%. The growth is 91.6% in the experiment with NCI-H522 lung, 95.2% with A549/ATCC NSCLC, 113% in the experiment on 786-0 renal and 114% in the experiment with COLO 205 colon.

In the case of `CN(C)CCNc1nc2ccccc2c2c1c1c(n2Cc2ccccc2)-c2ccccc2C1=O`, the growth with NCI-H23 lung was -74.8% (active); with NCI-H226 lung, -57.1% (active); in the experiment with NCI-H322M lung, -79.5% (active); in the experiment with HOP-62 NSCLC, -90.4% (active); with NCI-H460 lung, -98.6% (active); in the experiment with HOP-92 NSCLC, -78.7% (active). In addition, the growth in the experiment with NCI-H522 lung is -69.2% (active); in the experiment on A549/ATCC NSCLC, -73% (active); in the experiment with 786-0 renal it was -89.6% (active); in the experiment with COLO 205 colon it was -76.9% (active).

As for `COc1cc(C(=O)c2cc(C)c3[nH]c4ccc(Cl)cc4c3c2C)cc(OC)c1OC`, the growth was 13.8% in the experiment on NCI-H23 lung; 54.8% with NCI-H226 lung; 33% in the experiment with NCI-H322M lung; 40% with HOP-62 NSCLC; 4.97% (active) in the experiment with NCI-H460 lung; 38.6% in the experiment on HOP-92 NSCLC. Moreover, the growth is 35.5% in the experiment on NCI-H522 lung, 19.6% in the experiment on A549/ATCC NSCLC, 19.6% with 786-0 renal and 11% in the experiment on COLO 205 colon.
